These results are taken from paper PMC7819943, “Rice protein-binding microarrays: a tool to detect cis-acting elements near promoter regions in rice”.

Whole data set: some 68,000 sequences, median “fluorescence intensity (a.u.)” near 9,100, cut for the highest 2% near 16,000. For the sample, the highest values were picked, then their nearest neighbours and some sequences at random.

In this experiment the target is OsWRKY34 (Oryza sativa, UniProt Q0JBA9 1-250). In words: protein-binding microarray (RPBM); PBS, 2% BSA, 51.3 ng/ul salmon testes DNA, 50 uM zinc acetate, 200 nM TF, 25 C, 1 h; high values mean tight binding. To be noted: protein: recombinant; tags: N-terminal polyhistidine and DsRed monomer fusion (pET32a); label: CyDye5-dUTP incorporated in the synthesized complementary strand; 3' TTTTT single-stranded linker to array surface; dsDNA, one strand shown. The gist of the method: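 The binding signal is fluorescence intensity per array feature (arbitrary units). Readings came from an Axon 4000B scanner after a washed, 2% BSA-blocked, double-stranded custom Agilent array had been incubated for 1 h at 25 °C with 200 nM protein and 50 µM zinc acetate. The protein was a Ni–NTA-purified transcription factor fused N-terminally to polyhistidine and DsRed, expressed in E. coli BL21-CodonPlus.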
Chain of OsWRKY34 (Q0JBA9 entry or part of it): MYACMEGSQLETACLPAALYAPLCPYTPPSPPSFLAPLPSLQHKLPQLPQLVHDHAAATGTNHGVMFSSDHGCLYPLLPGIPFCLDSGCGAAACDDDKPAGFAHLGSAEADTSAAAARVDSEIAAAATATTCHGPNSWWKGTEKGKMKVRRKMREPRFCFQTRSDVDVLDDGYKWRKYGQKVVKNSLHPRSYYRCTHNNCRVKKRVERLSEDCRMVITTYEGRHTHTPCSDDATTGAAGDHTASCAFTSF
In the case of “GTGTCATTCTCCTCACACGCCGGTCTCCATGAGCGAGTTTCGGAGTCACCTAGTGCAG”, the binding signal is 8110 fluorescence intensity (a.u.).

On to “CACGCCATTAAGCTTTTTTTATATACATATAGTCAATGTTCGGAGTCACCTAGTGCAG”, for which the binding signal is 9130 fluorescence intensity (a.u.). The result for “CCCGGCCTTAGCATACTATTATTTTAGCACTAATCTTAACCGGAGTCACCTAGTGCAG” reads 9300 fluorescence intensity (a.u.); that for “ATTATGCATTTATTTTATTTGAAACTTTAATGCTTTTTTTCGGAGTCACCTAGTGCAG”, 8110 fluorescence intensity (a.u.). The result for “ACTAACGAAATTACTACTTCGTAGGGGTAGGGGTGGCGTGCGGAGTCACCTAGTGCAG” reads 9370 fluorescence intensity (a.u.). “TTATAACATGTCATTAATAAAGGGCATTATGCAACTAATACGGAGTCACCTAGTGCAG”: the binding signal is 64200 fluorescence intensity (a.u.). The result for “ATTTTTGTCTTGAGTTAACACCGTCACGTTGCCTTCACGGCGGAGTCACCTAGTGCAG” reads 9960 fluorescence intensity (a.u.). Consider “AAGTTTAATTTGTTATTTTTATTTTTATACGTCATCTTTTCGGAGTCACCTAGTGCAG”, for which the binding signal was 9760 fluorescence intensity (a.u.). The result for “CTCCCTGAGTCTAGTCCCGATCCCCACCGTTGACCGAAGTCGGAGTCACCTAGTGCAG” reads 19900 fluorescence intensity (a.u.); that for “CAACCCACACACCACCACACAGATCACAACAGCAAGTTGTCGGAGTCACCTAGTGCAG”, 8160 fluorescence intensity (a.u.). The result for “CGTCGTGGCGGGTTCATCGGGAGGGGATTATTGATTTAGTCGGAGTCACCTAGTGCAG” reads 21100 fluorescence intensity (a.u.). In the case of “CTCTCTCTGTTTCGGCCTCTCATACTCACTCCTCGGCTTCCGGAGTCACCTAGTGCAG”, the binding signal was 11100 fluorescence intensity (a.u.). Turning to “CTCTCAGCCGGTCTATCAATTCCCCTTTCTGATACAATAACGGAGTCACCTAGTGCAG”, the binding signal is 9570 fluorescence intensity (a.u.). For “GGTTATGGTTCAATTCTAATGTTCCTTTGGTGTCACATTTCGGAGTCACCTAGTGCAG”, the binding signal is 8200 fluorescence intensity (a.u.). The result for “AAGAGGGCGCGGGTGGCGGGGATGGGCGAGGGGAAGGCGGCGGAGTCACCTAGTGCAG” reads 17700 fluorescence intensity (a.u.); that for “CTCGCCTCTAGGGTTCCGCCGTTTTCCGCGGCGCGCCACCCGGAGTCACCTAGTGCAG”, 9410 fluorescence intensity (a.u.); that for “TTTGTACCCGTTTTCTACTTTTTTTGTTTCATATTATTAACGGAGTCACCTAGTGCAG”, 10900 fluorescence intensity (a.u.).

With “CGCGGGAATCGGCCGGCGACGTGGGGAGGTGGGGAGGAGACGGAGTCACCTAGTGCAG”, the binding signal is 8900 fluorescence intensity (a.u.). As to “CACAACTATTTCTACTTTTATCATTCCTACCTTTTCTAATCGGAGTCACCTAGTGCAG”, the binding signal was 8180 fluorescence intensity (a.u.). “GGTAGGGCTGCCGCCGGTGGGTAGGGGTGGTGGATTTTTTCGGAGTCACCTAGTGCAG”: the binding signal was 14400 fluorescence intensity (a.u.). The result for “CGACTCCGACCTCTGCTCTCTTCCTTTTACACCCCATATCCGGAGTCACCTAGTGCAG” reads 11100 fluorescence intensity (a.u.); that for “AGCCAGTTTTCTCCACCCTCGTTTTCCGCGCACATGTTTTCGGAGTCACCTAGTGCAG”, 17600 fluorescence intensity (a.u.). The result for “GCGCTGTCAGTGTGTGGGTGGTAGTATATTTTTTTCTTTTCGGAGTCACCTAGTGCAG” reads 12500 fluorescence intensity (a.u.); that for “GGGAAAGTGGTTGGCGGATATTCTTGTTTTCTTTTTTTGTCGGAGTCACCTAGTGCAG”, 12500 fluorescence intensity (a.u.).

Turning to “CTGTTGTTCTGTATATTGTGGTGGGTGTTGATTTGCGGGTCGGAGTCACCTAGTGCAG”, the binding signal is 12800 fluorescence intensity (a.u.). The result for “ACCACTCACCTCATGATTTTCGTTGTATTCGTTCCAGTCCCGGAGTCACCTAGTGCAG” reads 20000 fluorescence intensity (a.u.); that for “GAGGCGGGTGATAGCGCGGTGGGGCGGTGGCGGCGGTGGACGGAGTCACCTAGTGCAG”, 13000 fluorescence intensity (a.u.). The result for “TTTTTATACTGTTGGTACATATTCAAATTTGTCAAACATTCGGAGTCACCTAGTGCAG” reads 8960 fluorescence intensity (a.u.); that for “AAAGTGCCGTATTTTTGTGTTTCTGTTGTAGTGGTAATTACGGAGTCACCTAGTGCAG”, 12000 fluorescence intensity (a.u.); that for “CTTTTCCCCGCGGCCATCCCCGTCGCCCCACCGCCGCCGCCGGAGTCACCTAGTGCAG”, 11200 fluorescence intensity (a.u.). “GTTATGGGTTTGATTTTTTTTCGTTTAGAAAGTTATGGGTCGGAGTCACCTAGTGCAG”: the binding signal was 9220 fluorescence intensity (a.u.).

For the sequence “CCCCGGAAGGGGCGGGGAGGGGAGGGCGGCAGCGGCGCCGCGGAGTCACCTAGTGCAG”, the binding signal was 18500 fluorescence intensity (a.u.). With “TCTAGGGTTAGGGTTTCGTGATTTTTGGTTTTTTATTTTTCGGAGTCACCTAGTGCAG” the figure was 16900 fluorescence intensity (a.u.); with “GCGCCCACGAACCTTGTCTTCAAGCAATCCCACACTTCCTCGGAGTCACCTAGTGCAG”, 9490 fluorescence intensity (a.u.). As to “TACTGGGGAATCGGTGGTGGTGGCGGCGGCGGTGGCGGCGCGGAGTCACCTAGTGCAG”, the binding signal was 9690 fluorescence intensity (a.u.). The result for “GGGTGTTTTCAGACGGAGAGAGGCGGCGGCGGCGGCGGGGCGGAGTCACCTAGTGCAG” reads 18500 fluorescence intensity (a.u.). With “ACTTCTTCTACGTGATTTCCTGATTCGCCTCATCCGCTTCCGGAGTCACCTAGTGCAG”, the binding signal was 9060 fluorescence intensity (a.u.). The result for “GCTAGACTATCATCAGCAAGCTAGCAATTAAAGGCCTTGTCGGAGTCACCTAGTGCAG” reads 64200 fluorescence intensity (a.u.); that for “ATGTCTGTATCTGTTATTGTTTCTATTGTGTCTGATCCAACGGAGTCACCTAGTGCAG”, 8980 fluorescence intensity (a.u.); that for “TGGCTGCCGGACTTGGGAGGGACACTGGGTTGGTTGTGGGCGGAGTCACCTAGTGCAG”, 9440 fluorescence intensity (a.u.). Turning to “AAATGTGGTTTTGATGGTTTCCAACATATATTTATCGGTTCGGAGTCACCTAGTGCAG”, the binding signal is 8570 fluorescence intensity (a.u.). The result for “CCGAAGCGTCATCGCCGGTGGCCGTATCTTCTGCGTTGACCGGAGTCACCTAGTGCAG” reads 15300 fluorescence intensity (a.u.). Turning to “TTACACTTTCTCCTCCATCATGCGCTCATGGCCATCCATTCGGAGTCACCTAGTGCAG”, the binding signal is 8320 fluorescence intensity (a.u.). The result for “GTCACCTTTTCTTTTATCAACATTCATTTGTTTTATTACTCGGAGTCACCTAGTGCAG” reads 8270 fluorescence intensity (a.u.); that for “ATAGGTGCCGGTTCTATTTTGGTATAGGGGTCGGTTGTTTCGGAGTCACCTAGTGCAG”, 11700 fluorescence intensity (a.u.). In the case of “GGTGGGCTATAAATATAGTTGGGGAGGGGAGGGAAGACCCCGGAGTCACCTAGTGCAG”, the binding signal was 16700 fluorescence intensity (a.u.). Turning to “TTGGTTTGTATTGCGTTGTTTTGCACTTTTGTTTGTTGTGCGGAGTCACCTAGTGCAG”, the binding signal was 8300 fluorescence intensity (a.u.).
